In the library only some 3% were active in any assay of this set; here they are far more common.
Tau fluor counter = counter-screen for tau fibril formation inhibitors | tau K18 P301L Alexa594 fluorescence, heparin fibrillization | Potency, µM (titrated, usually from 57.7 µM), for the others: at the highest dose activity change, negative = decrease | 280,000 tested, 0.93% active | AID 1463; further: potency means the concentration at half of the fitted maximal effect; nearly all actives have a fitted effect of over 55% in size
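Human tau K18 P301L (15 uM unlabeled, 0.24 uM Alexa 594-labeled) in 100 mM sodium acetate pH 7 with 20 uM heparin, 6 hr at 37 C. ThT 30 uM added, 1 hr ambient; Alexa 594 FP and total fluorescence read at 555/632 nm.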
Tau fibril FP = inhibitors of human tau fibril formation. AID 1468. K18 P301L tau heparin fibrillization, Alexa594 FP, 6 h. 280,000 tested, 0.39% active. P10636. Potency, µM (series often up to 57.7 µM), without a hit: at the highest dose activity, negative = inhibition, usual class: inhibitors; further: potency means the concentration at half of the fitted maximal effect; nearly all actives have a fitted effect of over 55% in size
Target sequence (P10636 561-689 P618L limits assumed): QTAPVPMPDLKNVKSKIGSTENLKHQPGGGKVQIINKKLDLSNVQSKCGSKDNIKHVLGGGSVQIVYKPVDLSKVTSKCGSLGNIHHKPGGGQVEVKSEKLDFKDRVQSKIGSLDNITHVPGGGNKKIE
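FP of Alexa 594-tau after heparin (20 uM) induction. Substrate: human K18 P301L, 15 uM unlabeled, 0.24 uM labeled. Buffer 100 mM sodium acetate pH 7. 6 hr, 37 C.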
FBPA coupling cs = counter-screen for Giardia aldolase inhibitors: coupling enzyme system. activity change, negative = inhibition, % at 58.2 µM, hits read low. 290,000 tested, 0.67% active. coupling enzyme system counterscreen, AmpLite Red fluorescence; in the data active means activity change below about -30%
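Coupling enzymes only (glyceraldehyde-3-phosphate) + compound, at 57.5 uM final, 10 min RT; add substrate/coupling/AmpLite Red mix, 20 min RT; fluorescence ex 525/em 598 nm. Actives flag coupling-system interference.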
JMJD2E inh = inhibitors of human JMJD2E histone demethylase. B2RXH2. AID 2147. JMJD2E catalytic domain, FDH-coupled NADH fluorescence (FDH is formaldehyde dehydrogenase). 230,000 tested, 1.6% active. Potency, µM (highest dose often 57.1 µM), inactives show top-dose activity change, negative = inhibition, most hits filed as inhibitors; active means well fitted inhibition curve with a large enough effect, not every such curve was filed as active; inconclusive means small, poorly fitted or top-dose-only effect, or another doubt; inactive means no such curve, though single readings can be large or run the other way;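 further: potency means the concentration at half of the fitted maximal effect; 0% = wells with enzyme and -100% = buffer wells without enzyme; nearly all actives have a fitted effect of over 50% in size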
Target sequence (B2RXH2 1-337 limits assumed): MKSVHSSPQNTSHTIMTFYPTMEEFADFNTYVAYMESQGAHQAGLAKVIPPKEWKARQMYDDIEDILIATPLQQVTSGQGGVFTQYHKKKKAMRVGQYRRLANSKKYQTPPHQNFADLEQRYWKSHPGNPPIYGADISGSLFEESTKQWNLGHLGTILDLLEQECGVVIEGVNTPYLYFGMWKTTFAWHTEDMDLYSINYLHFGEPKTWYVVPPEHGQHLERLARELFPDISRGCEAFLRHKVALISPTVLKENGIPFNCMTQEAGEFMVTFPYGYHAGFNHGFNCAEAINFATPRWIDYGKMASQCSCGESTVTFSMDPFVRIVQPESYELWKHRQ
Tau ThT inhib = blocks human tau fibril formation measured by thioflavin T. recombinant tau K18 P301L, heparin-induced fibrillization, ThT fluorescence. Potency, µM (titrated, usually from 57.4 µM), for the others: at the highest dose activity, negative = inhibition, actives largely listed as inhibitors. 270,000 tested, 2.1% active. AID 1460; further: potency means the concentration at half of the fitted maximal effect; nearly all actives have a fitted effect of over 55% in size
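ThT emission at 510 nm, taken 1 hr after adding 30 uM dye, quantifies aggregates formed when 20 uM heparin acts on human tau K18 P301L for 6 hr at 37 C.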
Numbers without * were called inactive; ? = inconclusive; / = no result given; ! = not confirmed by another sample; [ ] = another dose, or the depositor's remark. Unless noted, the call rests on the fitted dose curve; in most records, active means well fitted curve in the direction sought with a large enough effect; inconclusive means small, poorly fitted or top-dose-only effect, or another doubt; inactive means no such curve, though single readings can be large; an effect the other way counts as inactive or inconclusive. Unless noted, on the % scale 0 is the no-effect control and ±100 the full control effect.

SMILES	Tau fluor counter	Tau fibril FP	FBPA coupling cs	JMJD2E inh	Tau ThT inhib
O=C(Cn1c(=O)n(-c2ccc(Cl)cc2)c(=O)c2sc3ccccc3c21)NC1CCCCC1	-9%	?	/	/	-3%
CCN(CC)S(=O)(=O)c1ccc(C(=O)NCCSc2c(-c3ccc(F)cc3)[nH]c3ccccc23)cc1	4.5µM*[quencher]	-4%	/	/	-6%
COc1ccnc(CSC(N)=Nc2ccccc2OC)c1	-19%	?	0	0%	32µM*
Cc1ccc(OCc2cc(=O)n3cc(C)sc3n2)c(NC(=O)c2ccco2)c1	-6%	-1%	/	/	-16%
COc1ccc(NC(=O)Nc2cccs2)cc1OC	?	2%	0	?	16µM*
Oc1cc2c(c(Cl)c1O)CCNCC2c1ccccc1 (stereo unspecified)	-12%	-9%	/	13µM*	-19%
CCCCC#CC1C=CC(OC(C)=O)C(COC(C)=O)O1 (stereo unspecified)	-8%[11.6 µM]	?	0	/	-32%[11.5 µM]
S=C(Nc1ccc2nc(-c3ccccn3)c(-c3ccccn3)nc2c1)N1CCOCC1	?	?	-41*	?	13µM*
COc1ccc(CC(=O)Nc2ccc(S(=O)(=O)Nc3cc(C)on3)cc2)cc1OC	-13%	-14%	3	8%	-17%
CN(C)[C@H]1C(=O)C(C(=O)NCN2CCCC2)=C(O)[C@]2(O)C(=O)C3=C(O)c4c(O)cccc4[C@@](C)(O)[C@H]3C[C@@H]12	/	/	-36*	11µM*	/
O=C(O)c1ccccc1C(=O)c1ccc(N2CCCC2)c([N+](=O)[O-])c1	7%	3%	11	?	-12%
CC(C)(C)OC(=O)N1CCC(c2c(C(=O)NCCCN3CCc4ccccc4C3)cnn2-c2ccccc2)CC1	-5%	-9%	/	/	-4%
COC(=O)c1c(-c2cccs2)csc1NC(=O)c1cc(OC)c(OC)c(OC)c1	-20%	?	/	/	11µM*
COc1ccc(-c2ccc(/C=C3/C(=N)N4C=CSC4=NC3=O)o2)c([N+](=O)[O-])c1	?	-16%	-3	?	1.8µM*
O=C(NCc1cccs1)C1CCN(C(=O)N2CCOc3ccc(Cl)cc32)CC1	-3%	-1%	/	/	-18%
COc1ccc(-c2[nH]c3ccccc3c2SCCNC(=O)c2ccccc2)cc1	-3%	2%	1	3%	-1%
O=C(COc1cccc2cccnc12)N/N=C/c1ccccc1O	-10%	-7%	5	7.9µM*	?
Cc1ccc(C2C(C#N)=C(N)Oc3c2sc2ccccc32)o1 (stereo unspecified)	?	?	-27	?	14µM*
CC(=O)Nc1ccc2nc3ccccc3nc2c1	-22%	?	-33*	14µM*	?
CC(=O)Nc1c(C)nn(-c2ccccc2)c1N1CCC(C(=O)Nc2ccccc2C(F)(F)F)CC1	-4%	-2%	/	/	-3%
CCc1ccc(C2CC(=O)Nc3c2c(=O)n(C)c2ncnn32)cc1 (stereo unspecified)	-10%	-6%	/	/	-9%
CCc1ccc(S(=O)(=O)/N=C2/C=C(Sc3ncn[nH]3)C(=O)c3ccccc32)cc1	?	11µM*	-58*	3.5µM*	4µM*
CCNC(=S)N(CCc1c(C)[nH]c2ccc(C)cc12)Cc1cc(OC)c(OC)c(OC)c1	?	?	-2	-7%	?
COC(=O)CCC(=O)OC1(C)C(=O)C2=CN(C(CO)CO)C(c3ccc(OC)cc3)=CC2=C(Br)C1=O (stereo unspecified)	-21%[11.6 µM]	?	-48*!	5µM*	4µM*
COc1ccccc1-c1cc(=O)c2cc(O)ccc2o1	-15%	-7%	2	-5%	-18%
SMILES	Tau fluor counter	Tau fibril FP	FBPA coupling cs	JMJD2E inh	Tau ThT inhib
CCOC(=O)c1c(/N=C/c2cc([N+](=O)[O-])ccc2O)sc(C)c1C	?	11%	-1	-2%	?
CCOC(=O)C1=C(CSc2nc3c(cc2C#N)CCC3)OC(N)=C(C#N)C1c1ccccc1 (stereo unspecified)	?	-7%	5	38%	?
Cc1nnc2c(N3CCN(c4ccc(F)cc4)CC3)nc3ccc(C(=O)c4ccccc4)cc3n12	-1%	13%	/	/	9%
O=C(O)c1ccc(N/N=C/C2=Cc3ccccc3OC2)cc1	13µM*[quencher]	3%	14	?	4µM*
O=C(NCCNc1ccc(Cl)cc1[N+](=O)[O-])c1ccccc1F	/	/	-1	/	/
COc1cccc(C=Nc2ccc3c(c2)OCCO3)c1O	-9%	0%	-14	-6%	?
O=[N+]([O-])c1ccccc1NCc1c(O)ccc2ccccc12	13µM*[quencher]	-13%	-22	?	?
CCCc1nn2c(=O)cc(COC(=O)c3cccc(NC(=O)c4cccs4)c3)nc2s1	-6%	-20%	/	/	-16%
COc1ccc(-n2c(C)c3c(OC)cccc(=O)c3c2C)cc1	-23%	?	-3	-3%	18µM*
CC(=O)NNc1nc(-c2ccc(NC(C)=O)cc2)cs1	-6%	-3%	0	1%	-1%
COc1ccc(OC)c([C@@H]2Nc3ccc(C(=O)O)cc3[C@@H]3C=CC[C@@H]32)c1	-11%	5%	/	/	?
CCOc1ccccc1NC(=O)C(OC(=O)c1ccc(O)cc1)c1ccccc1 (stereo unspecified)	?	22µM*	-13	-5%	5%
COc1ccc(N=Nc2c(C)[nH][nH]c2=O)cc1	-12%	2%	1	-2%	8.9µM*
COc1ccc(C(=O)NNC(=S)NC(=O)c2ccco2)cc1	-10%	0%	-3	-77%	?
Cc1cc(C(=O)N/N=C/c2cc(Cl)cc([N+](=O)[O-])c2O)n[nH]1	?	-11%	7	18µM*	13µM*
CN1C2C=C3C(C#N)=C(N)C(C#N)(C#N)[C@H](c4c(F)cccc4F)[C@H]3C1CC2 (stereo partly specified)	-19%	?	/	?	14µM*
O=C(O)c1ccc(N/N=C/c2ccc(OC(=O)c3cccc(Cl)c3)cc2)cc1	?	?	6	?	13µM*
CC1(OC(=O)CCc2ccccc2)C(=O)C=C2C=C(c3ccsc3)OC=C2C1=O (stereo unspecified)	-11%	?	5	0%	25µM*
